Reference: ChEMBL document CHEMBL3433997, “St. Jude Leishmania screening dataset” (2016)

What was measured:
Assay type in all cases: functional
[1] = molecular target: Solute carrier family 2, facilitated glucose transporter member 1 (Homo sapiens) (UniProt P11166); assay: ST_JUDE_LEISH: Cytotoxicity at 2uM final concentration against transgenic Leishmania Mexicana promastigotes LmGLUT1 that are glucose transport deficient and complemented with the human glucose transporter GLUT1. Activity is measured by DNA content using SYBR green in vitro
Solute carrier family 2, facilitated glucose transporter member 1 (Homo sapiens), sequence (P11166 whole entry): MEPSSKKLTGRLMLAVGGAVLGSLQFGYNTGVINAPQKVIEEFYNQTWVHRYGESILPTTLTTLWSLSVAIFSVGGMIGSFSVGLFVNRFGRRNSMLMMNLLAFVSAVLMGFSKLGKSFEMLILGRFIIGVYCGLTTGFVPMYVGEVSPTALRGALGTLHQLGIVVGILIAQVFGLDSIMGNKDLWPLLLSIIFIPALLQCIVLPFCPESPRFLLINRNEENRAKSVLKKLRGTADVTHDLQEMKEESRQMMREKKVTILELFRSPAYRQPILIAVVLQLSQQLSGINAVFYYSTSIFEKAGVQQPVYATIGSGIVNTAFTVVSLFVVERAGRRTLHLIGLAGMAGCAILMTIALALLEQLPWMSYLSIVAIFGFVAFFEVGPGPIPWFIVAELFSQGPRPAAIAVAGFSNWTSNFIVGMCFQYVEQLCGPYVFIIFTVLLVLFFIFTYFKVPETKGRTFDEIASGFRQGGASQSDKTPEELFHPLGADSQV

[2] = molecular target: Hexose transporter 1 (Plasmodium falciparum) (UniProt O97467); assay: ST_JUDE_LEISH: Cytotoxicity at 2uM final concentration against transgenic Leishmania Mexicana promastigotes LmPfHT that are glucose transport deficient and complemented with the Plasmodium falciparum hexose transporter. Activity is measured by DNA content using SYBR green in vitro
[3] = molecular target: Glucose transporter (Leishmania mexicana) (UniProt O61059); assay: ST_JUDE_LEISH: Cytotoxicity at 2uM final concentration against transgenic Leishmania Mexicana promastigotes LmGT2 that are glucose transport deficient and complemented with the L. Mexicana glucose transporter 2. Activity is measured by DNA content using SYBR green in vitro

CCCc1c(C(=O)Nc2ccc3c(c2)CCN(C2CCC2)CC3)cnn1-c1ccc(Cl)cc1
inhibition [1]: 5.65%
inhibition [2]: 4.4%
inhibition [3]: 2.6%

O=C(NCCN1CCCC1)c1cccc(-c2ccc(-c3nc4cc(F)ccc4[nH]3)cc2)c1
inhibition [1]: -0.09%
inhibition [2]: -0.39%
inhibition [3]: -1.28%

Oc1ccc(CCNc2nc(N/N=C/C=C/c3ccc(Cl)cc3)nc(N3CCNCC3)n2)cc1
inhibition [1]: 0.83%
inhibition [2]: 1.74%
inhibition [3]: 0.91%

CCN(CC)CCN(CCN(CC)CC)c1ccc2c(c1)Sc1c(Cl)ccc(Cl)c1S2
inhibition [1]: 1.42%
inhibition [2]: 6.29%
inhibition [3]: 3.91%

O=C(Nc1cccc(-c2cccc(-c3nc4ccccc4[nH]3)c2)c1)c1cccnc1
inhibition [1]: 2.95%
inhibition [2]: 2.73%
inhibition [3]: 0.76%

O=C(Nc1cccc(Cl)c1Cl)Nc1ccnc2ccccc12
inhibition [1]: 7.59%
inhibition [2]: 7.42%
inhibition [3]: 5.95%

CCc1c(CCNCCCCCNCCc2ccc(OC)c(OC)c2CC)ccc(OC)c1OC
inhibition [1]: 3.35%
inhibition [2]: 5.75%
inhibition [3]: 4.72%

O=C(/C=C/c1ccc(Cl)c(Cl)c1)NCCCCCN1CCCN(C(=S)Nc2ccc(Cl)c(Cl)c2)CC1
inhibition [1]: -0.53%
inhibition [2]: -1.2%
inhibition [3]: 0.13%

O=C(NCC1CCN(Cc2cccc(C(F)(F)F)c2)C1)c1cc(-c2cccc(C(F)(F)F)c2)cs1 (stereo not drawn)
inhibition [1]: 3.9%
inhibition [2]: 2.69%
inhibition [3]: 5.94%

COc1ccc(Cl)cc1N1CCN(CCCNC(=O)c2ccc(-c3nc4cc(Cl)c(F)cc4[nH]3)c(F)c2)CC1
inhibition [1]: 6.94%
inhibition [2]: 2.24%
inhibition [3]: 4.99%

CN1CCN(CC(=O)Nc2ccc(-c3ccc(-c4nc5ccccc5[nH]4)s3)cc2)CC1
inhibition [1]: 1.26%
inhibition [2]: 3.57%
inhibition [3]: 2.3%

O=C(Nc1ccc2c(c1)CCN2C1CCN(Cc2cccc(F)c2F)C1)c1ccco1 (stereo not drawn)
inhibition [1]: 2.08%
inhibition [2]: 1.62%
inhibition [3]: 2.93%

O=S(=O)(Nc1cccc(CCN2CCCCC2CCN2CCCC2)c1)c1cccc2ccccc12 (stereo not drawn)
inhibition [1]: 1.15%
inhibition [2]: 2.49%
inhibition [3]: -0.21%

FC(F)(F)c1cccc(CNCC2CCN(Cc3ccc4c(c3)OCO4)CC2)c1
inhibition [1]: 9.53%
inhibition [2]: 12.1%
inhibition [3]: 12.3%

COc1ccc2ccccc2c1CON1C(=N)N=C(N)NC1(C)C
inhibition [1]: 1.59%
inhibition [2]: 1.46%
inhibition [3]: 1.5%

O=C(Nc1ccc(-c2nc3ccccc3[nH]2)cc1)c1ccc(N2CCOCC2)c([N+](=O)[O-])c1
inhibition [1]: -0.45%
inhibition [2]: -0.76%
inhibition [3]: -0.91%

CC1(C)NC(N)=NC(=N)N1OCCCOc1cccc2ccccc12
inhibition [1]: 54.8%
inhibition [2]: 61.1%
inhibition [3]: 45.4%

NC(=O)C1CCN(Cc2ccc(-c3ccc(-c4nc5cc(C(F)(F)F)ccc5[nH]4)s3)cc2)CC1
inhibition [1]: 4.68%
inhibition [2]: 3.12%
inhibition [3]: 4.69%

CN1CCN(CCCN(C(=O)Nc2cc(C(F)(F)F)cc(C(F)(F)F)c2)c2ccccc2Cc2ccccc2)CC1
inhibition [1]: 0.6%
inhibition [2]: 0.83%
inhibition [3]: -8.69%

NCC1CCCN1Cc1cccc(-c2ccc(-c3nc4ccccc4[nH]3)s2)c1 (stereo not drawn)
inhibition [1]: 9.15%
inhibition [2]: 8.03%
inhibition [3]: 7.51%

CCOC(=O)C(=CNc1ccc(Cc2cnc(N)nc2N)cc1CC)C(=O)OCC
inhibition [1]: 2.65%
inhibition [2]: 2.16%
inhibition [3]: -3.12%

CN1CCC(Oc2cc(NC(=O)Nc3ccc(-c4ccncc4)c(Cl)c3)ccc2Cl)CC1
inhibition [1]: 16%
inhibition [2]: 13.7%
inhibition [3]: 9.26%

CC[C@H](C)CNC(=O)c1cncc(-c2ccc(CNCCOc3ccccc3)cc2)c1
inhibition [1]: 1.83%
inhibition [2]: 2.11%
inhibition [3]: 1.09%

CC(Cc1ccc(CN2CCN(Cc3ccccc3)CC2)cc1)NCC(O)c1cccc(C(F)(F)F)c1 (stereo not drawn)
inhibition [1]: 5.03%
inhibition [2]: 4.18%
inhibition [3]: 5.25%

O=C(C=Cc1ccc(Cl)c(Cl)c1)NCCCCCN1CCCC(CCCNS(=O)(=O)c2cccc(C(F)(F)F)c2)C1 (stereo not drawn)
inhibition [1]: 0.93%
inhibition [2]: -0.07%
inhibition [3]: 2.4%

Cc1cccc2nc(-c3cccc(-c4cccc(NC(=O)c5cnccc5C(F)(F)F)c4)c3)[nH]c12
inhibition [1]: 3.64%
inhibition [2]: 0.6%
inhibition [3]: -3.32%

Cc1ccc(NC(=O)c2ccc(N3CCC(c4ccccc4C)CC3)nc2)cc1
inhibition [1]: 11.9%
inhibition [2]: 9.58%
inhibition [3]: 8.1%

c1ccc(-c2cc(NCc3cccc4ccccc34)c3[nH]ncc3n2)cc1
inhibition [1]: 5.11%
inhibition [2]: 5.96%
inhibition [3]: 6.54%

COc1ccc(NC(=O)Nc2cccc(-c3ccncc3)c2)cc1N1CCN(C)CC1
inhibition [1]: 6.92%
inhibition [2]: 7.39%
inhibition [3]: 7.22%

COc1ccc2nccc([C@@H](O)CN3CCC(NCCOc4ccccc4[N+](=O)[O-])CC3)c2c1
inhibition [1]: 2.3%
inhibition [2]: 2.26%
inhibition [3]: 0.09%

COc1ccc(C=C2SC(=O)N=C2Nc2ccccc2)c(OC)c1
inhibition [1]: 6.71%
inhibition [2]: 5.61%
inhibition [3]: 2.58%

CC1CN(Cc2ccccc2)CCN1c1ccc(NC(=O)c2ccc(F)cc2)cc1 (stereo not drawn)
inhibition [1]: -1.05%
inhibition [2]: -1.7%
inhibition [3]: -3.4%

CCCNCc1ccc(-c2ccc(CN(Cc3cnc(C)cn3)C(=O)/C=C/c3ccccc3C)cc2)nc1
inhibition [1]: 2.17%
inhibition [2]: 0.74%
inhibition [3]: 0.97%

O=C(Cn1c(CCc2cccc(F)c2F)cc(=O)c2cccnc21)N(CCCn1ccnc1)Cc1ccc(-c2ccc(C(F)(F)F)cc2)cc1
inhibition [1]: 2.11%
inhibition [2]: 1.17%
inhibition [3]: 0.71%

COc1ccc(Nc2nc(C)cc(NCc3ccc(-c4c(C)noc4C)cc3)n2)cc1
inhibition [1]: 17.4%
inhibition [2]: 13.9%
inhibition [3]: 2.01%

O=C(Nc1ccc(Cl)cc1)c1ccc(CN2CCCN(CC3CCCCC3)CC2)cc1
inhibition [1]: 4.77%
inhibition [2]: 7.11%
inhibition [3]: 5.54%

CCC[C@@H]([C@@H](CC1CCCCC1)C(=O)N[C@H](C(=O)Nc1nccs1)C(C)(C)SCCNC(=O)OCc1ccccn1)N(O)C=O
inhibition [1]: -3.15%
inhibition [2]: -0.71%
inhibition [3]: 8.17%

CCCc1cc(Cc2cnc(N)nc2N)cc(OC)c1OC
inhibition [1]: 0.14%
inhibition [2]: 2.78%
inhibition [3]: 0.24%

CS(=O)(=O)N(c1cccc(F)c1)c1cc(C(=O)N[C@@H](Cc2ccccc2)[C@H](O)CNCc2cccc(C(F)(F)F)c2)cc(N2CCCC2=O)c1
inhibition [1]: -2.34%
inhibition [2]: -1.22%
inhibition [3]: -0.57%

O=C(NCCCCN1CCC(c2ccc(OC(F)(F)F)cc2)CC1)c1ccc(NC(=O)c2ccc(Cl)cc2)cc1
inhibition [1]: -1.27%
inhibition [2]: 0.81%
inhibition [3]: -1.72%

COc1ccc2c(c1)CC1CN(CCCCNC(=O)c3ccc(NC(=O)c4cc(Cl)cc(Cl)c4)cc3)CCN1C2 (stereo not drawn)
inhibition [1]: 3.25%
inhibition [2]: 4.38%
inhibition [3]: 3.79%

COc1ccc(N2CCc3c(-c4cccc5cnccc45)cc(C)nc32)c(C)c1
inhibition [1]: -0.79%
inhibition [2]: 0.13%
inhibition [3]: -0.88%

CCc1sc(N2CCN(C)CC2)nc1C(=O)Nc1ccc(F)cc1C(F)(F)F
inhibition [1]: -1.9%
inhibition [2]: 1.37%
inhibition [3]: -0.43%

Cc1nc2ccc3ccc(CNc4ccc(C#N)cc4)cc3c2c(=O)[nH]1
inhibition [1]: 50.2%
inhibition [2]: 39.6%
inhibition [3]: 56%

Fc1ccc(-c2oc(C3CCN(CCc4ccc(-c5noc(=S)[nH]5)cc4)CC3)nc2COCC(F)(F)F)cc1
inhibition [1]: 8.65%
inhibition [2]: 7.22%
inhibition [3]: 8.14%

CCN(CC)CCN(Cc1ccc(-c2ccc(C(F)(F)F)cc2)nc1)C(=O)Cn1c(SCc2ccc(F)cc2)nc(=O)c2sccc21
inhibition [1]: 1.92%
inhibition [2]: 1.65%
inhibition [3]: 1.84%

CCOc1ccc(CCC(=O)O)cc1OCC
inhibition [1]: 2.83%
inhibition [2]: 3.36%
inhibition [3]: 2.88%

C[C@H](Nc1nc(C(Oc2ccccc2)c2ccccc2)nc2[nH]ncc12)c1ccccc1 (stereo partly drawn)
inhibition [1]: 3.69%
inhibition [2]: 1.72%
inhibition [3]: 0.54%

COc1ccc(CNCc2cccc(-c3ccc(-c4nc5cccc(C)c5[nH]4)s3)c2)cc1
inhibition [1]: 3.18%
inhibition [2]: 2.97%
inhibition [3]: 2.36%

CC(C)C[C@@H](NC(=O)NC1CCC(CCN2C3CCC2CC(OC(=O)C(CO)c2ccccc2)C3)CC1)C(O)(c1ccccc1)c1ccccc1 (stereo partly drawn)
inhibition [1]: 3.28%
inhibition [2]: 2.19%
inhibition [3]: 0.94%

c1ccc(CCNc2ncnc3c2[nH]c2ccccc23)cc1
inhibition [1]: 3.67%
inhibition [2]: 11.6%
inhibition [3]: 3.69%

CCn1c(-c2nonc2N)nc2cnc(Oc3cccc(NC(=O)c4ccc(OCCCN5CCCCC5)cc4)c3)cc21
inhibition [1]: 16.4%
inhibition [2]: 25.8%
inhibition [3]: 6.29%

Cc1ccc(N2C(N)=NC(N)=NC2(C)C)cc1
inhibition [1]: 2.52%
inhibition [2]: 2.98%
inhibition [3]: 2.39%

O=C(Nc1ccccc1O)C1CCN(c2ncnc3cc(-c4ccc(F)cc4)sc23)CC1
inhibition [1]: 1.73%
inhibition [2]: 2.48%
inhibition [3]: -2.46%

Cc1cc(N[C@@H](Cc2ccccc2)C(=O)NCCCOC(C)C)nc(NCCc2ccc(F)cc2)n1
inhibition [1]: 5.75%
inhibition [2]: 2.58%
inhibition [3]: 0.38%

Cc1ccc(NC(=O)C2CCC2)cc1-c1ccc(C(=O)NCC2CC2)cc1
inhibition [1]: 1.36%
inhibition [2]: 0.51%
inhibition [3]: 0.3%

COc1cc2nc(N3CCN(c4cc(C)ccc4C)CC3)nc(N)c2cc1OC
inhibition [1]: 1.13%
inhibition [2]: 0.08%
inhibition [3]: 0.51%

COc1ccc2ncc(F)c(CCN3CCC(CNCc4cccc5c4OCO5)CC3)c2n1
inhibition [1]: 2.01%
inhibition [2]: 1.39%
inhibition [3]: 3.27%

Cc1cc(N2CCC(C)CC2)nc2cc(O)ccc12
inhibition [1]: 1%
inhibition [2]: 0.44%
inhibition [3]: 0.89%

Nc1ncc(-c2cccc(OCc3ccccc3)c2)cc1-c1nnc2ccc(Cl)nn12
inhibition [1]: 1.7%
inhibition [2]: 1.29%
inhibition [3]: 2.15%

CN(/N=C/c1ccc(Cl)cc1)c1nc(NCCc2ccc(O)cc2)nc(N2CCNCC2)n1
inhibition [1]: 7.69%
inhibition [2]: 6.81%
inhibition [3]: 6.34%

CN1CCN(c2ccnc3ccc(NC(=O)Cc4ccc5ccccc5c4)cc23)CC1
inhibition [1]: 0.96%
inhibition [2]: 2.53%
inhibition [3]: 2.12%

CC(C)(C)c1cc(C(=O)N2CCC(c3ccccn3)CC2)n(Cc2ccccc2)n1
inhibition [1]: 0.22%
inhibition [2]: 1.08%
inhibition [3]: -0.6%

Cc1ccc(-c2noc(=O)n2CC(=O)Nc2ccccc2-c2ccccc2)cc1
inhibition [1]: 0.59%
inhibition [2]: 0.52%
inhibition [3]: -0.17%

O=C(/C=C/c1ccc(Cl)c(Cl)c1)NCCCCCN1CCC(CCNC(=O)/C=C/c2ccccc2F)CC1
inhibition [1]: 2.07%
inhibition [2]: -1.13%
inhibition [3]: 2.95%

CN1CCN(c2ccnc3ccc(NC(=O)Nc4c(Cl)cccc4Cl)cc23)CC1
inhibition [1]: -2.39%
inhibition [2]: -2.3%
inhibition [3]: -1.19%

COc1cc(NC(=O)/C=C/c2ccccc2OC(F)(F)F)cc(OCCN2CCN(CCN3CCOCC3)CC2)c1
inhibition [1]: 3.4%
inhibition [2]: 3.05%
inhibition [3]: 2.34%

Oc1cccc(Nc2nc(NCc3ccco3)c3ccccc3n2)c1
inhibition [1]: 19.6%
inhibition [2]: 12.2%
inhibition [3]: 4.1%

O=C(Nc1ccccc1Cc1ccccc1)c1ccccc1C(F)(F)F
inhibition [1]: 6.25%
inhibition [2]: 1.68%
inhibition [3]: 2.61%

Cc1cc(NC(=O)Nc2ccc(Cl)cc2F)c2ccccc2n1
inhibition [1]: 3.45%
inhibition [2]: 4.56%
inhibition [3]: 1.56%

Cc1cc(NC(=O)NCCN2CCC(NC(=O)c3cccc(Br)c3)C2)c2ccccc2n1 (stereo not drawn)
inhibition [1]: 0.36%
inhibition [2]: 0.24%
inhibition [3]: 2.62%
